For 39 sequences, PBM binding z-score results are on record in the supplement of paper PMC6555819.

The test system of the first assay is THRa homodimer (NR concentration 90 nM). Nature of the assay: PBM binding z-score (relative to random genomic background probes); higher = stronger binding; sequences stand for … in GC…GCGATTGACAGCGTAGAATGAAGG
The essentials:
(§1)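 Scanned fluorescence from custom Agilent 4×180K protein-binding microarrays was regression-normalized. Binding z-scores use random background probes as reference. Ligand-free nuclear receptor dimers were incubated on the arrays for 1 h and detected with antibodies against each partner (one per run).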
ACTCAGAGGACAAAGGTCAGAGCTACGCCAGTGA had a PBM binding z-score of 0.705.

As to CGTCCAAGGTCAAAGCTCAGTGAAGAGATGACGG, the PBM binding z-score stood at 2.02.

In the case of CCTACTGGGCCAGTCAGAGGTCATTGATCATATG, the PBM binding z-score stood at 1.03.

In turn, CCTACTGGGCCATCAGGTCTTTGATATCAACGTT came in with a PBM binding z-score of 0.437.

Sequence ACTATTAGTTGATTTAGGGCAACCGATACGACGC registered a PBM binding z-score of 0.806.

Regarding CCTCGGAGGACAGAAGGTTAGAGCTGTCCGCTTT, the PBM binding z-score is -0.513.

In turn, CAGCCTAGGTCAGGGCCAGTGTAGGAGGAACGTT showed a PBM binding z-score of 0.608.

Regarding GCTTACGGGTCAAAGGTTTTAGCATGAATAGAAT, the PBM binding z-score is -0.137.

With ATAGAAAGGTCGACGAGGTGAGTATACACCGTTT, the PBM binding z-score is 0.52.

The sequence TCTAGTTGGTCAAAGGTCACACAATCGAAATGCG came in with a PBM binding z-score of 2.21.

With CCTACTGGGCCAAAGGTCATCGATTCCAATGCTC, the PBM binding z-score came out at 0.966.

CAAACTAGGTCACAGAGGTCAAAGTGCGTGCGTA yielded a PBM binding z-score of 3.02.

The sequence CGTCCAAGGTCAATGCTAGGTCAGCGAAAGCATT had a PBM binding z-score of 3.1.

As for CCTACTGGCCCATTCAGAGGTCATTGATCATATG, the PBM binding z-score was found to be 1.71.

ATCGAACGGTCGAAGGTGAGTATACCCACCCGAA yielded a PBM binding z-score of -0.481.

Sequence CAAACTAGGTCACCGGAAGGTTAAAGTCCGCATG came in with a PBM binding z-score of 2.36.

The sequence ATCTCTAGGTAAAGTTCAGTGGAAGATCGATAGA gave a PBM binding z-score of 0.319.

Take ATCTCTAGCTAAAAGTTCAGTGAATCCCGAGGAT: the PBM binding z-score was -0.0184.

CCTTACGGCTCACTCCAGGTTATAGCATCGGAGT: the PBM binding z-score amounted to 0.628.

Consider AGAATGAGGTTAAGATCAGGGAAACAGAATACAT, for which the PBM binding z-score came to 0.768.

AGAATGAGCTTAAGATCAGGGAAACAGAATACAT registered a PBM binding z-score of -0.875.

GCAGACAGGTGAAACGCAGGTAACTCTGGGTGGC yielded a PBM binding z-score of -0.802.

Turning to ACAGACAGGTGATGAAGGTAACTCAAGCTATCAT, the PBM binding z-score was -0.0849.

The sequence TCTGCTAGGCCAACGATGGTCAGCTAATCTGCTA displayed a PBM binding z-score of -1.26.

Regarding GTACCAAGGTGAATAGGTCGTTGACGAGTAGGCG, the PBM binding z-score is 0.438.

The sequence TCAGACAGGTGAAGTTAACTCAGGTACGCAGTCG gave a PBM binding z-score of 0.285.

GATACAGGGACAAGGCCAGAGTACGCGTATTGAT registered a PBM binding z-score of 0.292.

ATCCCTAGGTAAGACTCAGTTCAGTGAAGAACGC: the PBM binding z-score is 1.

The sequence CCGACTGGGGCAAGGTTACGATAACGCACAGCCA returned a PBM binding z-score of 0.056.

As for TAGCCTAGGTGATGCGGGCCAGTATAGTGTCGGC, the PBM binding z-score was -0.885.

ATCGAAAGCTCGACGAGGTGAGTATACACCGTTT had a PBM binding z-score of 0.249.

For GCGACTGGGGCATAGCAGGTTACCATAAGGTTGG, the PBM binding z-score is -0.122.

For the sequence TCTAGCAGGCCAGAGGGTCACTCATGAGGTACGG, the PBM binding z-score is -0.102.

CCTGATAGGTCAATGGTCAGCTAAAGCAGCTCGC yielded a PBM binding z-score of -0.0298.

Sequence CCTACTGGGCCATTCGGAGGTCATTGATCATATG gave a PBM binding z-score of 1.58.

TGATATAGGTAAAAGGTGAAAGTCGGTGTGGTAA showed a PBM binding z-score of 0.423.

Sequence CGTCCAAGGTCAGCAGGTCTGTGAAAGCGACGTG came in with a PBM binding z-score of 1.82.

For the sequence ACTAGCAGGCCAAGTTTGGGTCTCTCAAACAAAG, the PBM binding z-score is -0.533.

With TCTTGTAGATCAAAGGTTAAGAATGCCGAAGCCT, the PBM binding z-score was -0.308.

In the next assay the test system is VDR homodimer (NR concentration 270 nM). The assay is described as above. The essentials:
as §1
With ACTCAGAGGACAAAGGTCAGAGCTACGCCAGTGA, the PBM binding z-score was found to be 1.43.

CGTCCAAGGTCAAAGCTCAGTGAAGAGATGACGG came in with a PBM binding z-score of 2.15.

Consider CCTACTGGGCCAGTCAGAGGTCATTGATCATATG, for which the PBM binding z-score is 3.27.

On to CCTACTGGGCCATCAGGTCTTTGATATCAACGTT, for which the PBM binding z-score is -0.123.

ACTATTAGTTGATTTAGGGCAACCGATACGACGC displayed a PBM binding z-score of 0.367.

The sequence CCTCGGAGGACAGAAGGTTAGAGCTGTCCGCTTT yielded a PBM binding z-score of -0.565.

Consider CAGCCTAGGTCAGGGCCAGTGTAGGAGGAACGTT, for which the PBM binding z-score was -0.169.

Regarding GCTTACGGGTCAAAGGTTTTAGCATGAATAGAAT, the PBM binding z-score was determined as 1.41.

ATAGAAAGGTCGACGAGGTGAGTATACACCGTTT came in with a PBM binding z-score of 1.1.

TCTAGTTGGTCAAAGGTCACACAATCGAAATGCG: the PBM binding z-score came out at 3.09.

The sequence CCTACTGGGCCAAAGGTCATCGATTCCAATGCTC registered a PBM binding z-score of 2.04.

In turn, CAAACTAGGTCACAGAGGTCAAAGTGCGTGCGTA registered a PBM binding z-score of 6.01.

As to CGTCCAAGGTCAATGCTAGGTCAGCGAAAGCATT, the PBM binding z-score was determined as 3.23.

For CCTACTGGCCCATTCAGAGGTCATTGATCATATG, the PBM binding z-score amounted to 3.87.

Take ATCGAACGGTCGAAGGTGAGTATACCCACCCGAA: the PBM binding z-score was -0.147.

Sequence CAAACTAGGTCACCGGAAGGTTAAAGTCCGCATG displayed a PBM binding z-score of 1.28.

Regarding ATCTCTAGGTAAAGTTCAGTGGAAGATCGATAGA, the PBM binding z-score was determined as 2.23.

With ATCTCTAGCTAAAAGTTCAGTGAATCCCGAGGAT, the PBM binding z-score worked out at 1.64.

As for CCTTACGGCTCACTCCAGGTTATAGCATCGGAGT, the PBM binding z-score was found to be 0.0912.

Sequence AGAATGAGGTTAAGATCAGGGAAACAGAATACAT came in with a PBM binding z-score of 0.379.

Turning to AGAATGAGCTTAAGATCAGGGAAACAGAATACAT, the PBM binding z-score was -0.392.

As for GCAGACAGGTGAAACGCAGGTAACTCTGGGTGGC, the PBM binding z-score is -0.811.

As for ACAGACAGGTGATGAAGGTAACTCAAGCTATCAT, the PBM binding z-score was -0.318.

TCTGCTAGGCCAACGATGGTCAGCTAATCTGCTA registered a PBM binding z-score of -1.49.

In the case of GTACCAAGGTGAATAGGTCGTTGACGAGTAGGCG, the PBM binding z-score stood at 0.14.

In the case of TCAGACAGGTGAAGTTAACTCAGGTACGCAGTCG, the PBM binding z-score was determined as 0.404.

On to GATACAGGGACAAGGCCAGAGTACGCGTATTGAT, for which the PBM binding z-score came to 0.46.

The sequence ATCCCTAGGTAAGACTCAGTTCAGTGAAGAACGC came in with a PBM binding z-score of 1.07.

Take CCGACTGGGGCAAGGTTACGATAACGCACAGCCA: the PBM binding z-score is -0.241.

For the sequence TAGCCTAGGTGATGCGGGCCAGTATAGTGTCGGC, the PBM binding z-score was -1.22.

In turn, ATCGAAAGCTCGACGAGGTGAGTATACACCGTTT gave a PBM binding z-score of -0.291.

Consider GCGACTGGGGCATAGCAGGTTACCATAAGGTTGG, for which the PBM binding z-score was -0.335.

TCTAGCAGGCCAGAGGGTCACTCATGAGGTACGG showed a PBM binding z-score of 0.736.

CCTGATAGGTCAATGGTCAGCTAAAGCAGCTCGC yielded a PBM binding z-score of 0.339.

CCTACTGGGCCATTCGGAGGTCATTGATCATATG displayed a PBM binding z-score of 3.03.

Regarding TGATATAGGTAAAAGGTGAAAGTCGGTGTGGTAA, the PBM binding z-score stood at 0.42.

In the case of CGTCCAAGGTCAGCAGGTCTGTGAAAGCGACGTG, the PBM binding z-score worked out at 1.65.

The sequence ACTAGCAGGCCAAGTTTGGGTCTCTCAAACAAAG yielded a PBM binding z-score of -0.181.

TCTTGTAGATCAAAGGTTAAGAATGCCGAAGCCT gave a PBM binding z-score of -0.101.
